PubChem BioAssay
Calls of active or inactive are those of the source.

Legend:
[1] = tested on: Plasmodium falciparum Sir2 (PF13_0152, Sir2A); assay: pfSir2 binders on small-molecule microarrays, primary screen, biochemical, small-molecule microarray, 635 nm fluorescence (AID 1098); settings: small-molecule microarray binding, fluorescence 635 nm; higher = more signal;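 note: score merges spot fluorescence intensity with its signal-to-noise ratio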
[2] = small-molecule microarray binders of probe aDKK1, primary screen, biochemical, biotinylated probe, 635/667 nm fluorescence (AID 1099); settings: higher = more signal;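 note: score merges 667nm spot fluorescence with signal to noise across triplicate slides; reference of the scale not given here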
[3] = small-molecule microarray binders of probe aCHRDL2, primary screen, biochemical, biotinylated probe, 635/667 nm fluorescence (AID 1100); settings: higher = more signal
[4] = splicing luciferase reporter signal modulators, primary screen, spliceosome inhibition project, cell-based, HEK293, splice +/- reporter (AID 1101); settings: luminescence, 24 h, higher = more signal, called active from +8 up or from −8 down;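 note: HEK293 cells carrying a splicing-competent luciferase reporter gene; test concentration not given here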
[5] = biological target: Fibroblast growth factor 10 (Homo sapiens) (UniProt O15520); assay: FGF10 binders on small-molecule microarrays, primary screen, biochemical, small-molecule microarray, 635 nm fluorescence (AID 1102); settings: FGF10 binding, fluorescence 635 nm, higher = more signal
Sequence of Fibroblast growth factor 10 (Homo sapiens) (O15520 whole entry, looked up): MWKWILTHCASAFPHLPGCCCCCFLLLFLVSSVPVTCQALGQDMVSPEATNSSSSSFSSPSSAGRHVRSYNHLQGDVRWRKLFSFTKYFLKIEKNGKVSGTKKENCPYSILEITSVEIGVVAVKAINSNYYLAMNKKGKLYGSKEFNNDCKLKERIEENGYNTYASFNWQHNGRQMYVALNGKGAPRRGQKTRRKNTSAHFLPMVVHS

[6] = tested on: glycogen synthase kinase-3 (GSK3A per assay name; protocol says GSK3B); assay: GSK3 binders on small-molecule microarrays, primary screen, biochemical, small-molecule microarray, 635 nm fluorescence, GSK3A (AID 1103); settings: small-molecule microarray binding, fluorescence 635 nm; higher = more signal; note: the record names both GSK3A and GSK3B
[7] = biological target: Epidermal growth factor receptor (Homo sapiens) (UniProt P00533); assay: EGFR binders on small-molecule microarrays, primary screen, biochemical, small-molecule microarray, 635 nm fluorescence (AID 1104); settings: EGFR binding, higher = more signal;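 note: score merges 667 nm emission intensity with spot signal to noise over triplicate slides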
Sequence of Epidermal growth factor receptor (Homo sapiens) (P00533 whole entry, looked up): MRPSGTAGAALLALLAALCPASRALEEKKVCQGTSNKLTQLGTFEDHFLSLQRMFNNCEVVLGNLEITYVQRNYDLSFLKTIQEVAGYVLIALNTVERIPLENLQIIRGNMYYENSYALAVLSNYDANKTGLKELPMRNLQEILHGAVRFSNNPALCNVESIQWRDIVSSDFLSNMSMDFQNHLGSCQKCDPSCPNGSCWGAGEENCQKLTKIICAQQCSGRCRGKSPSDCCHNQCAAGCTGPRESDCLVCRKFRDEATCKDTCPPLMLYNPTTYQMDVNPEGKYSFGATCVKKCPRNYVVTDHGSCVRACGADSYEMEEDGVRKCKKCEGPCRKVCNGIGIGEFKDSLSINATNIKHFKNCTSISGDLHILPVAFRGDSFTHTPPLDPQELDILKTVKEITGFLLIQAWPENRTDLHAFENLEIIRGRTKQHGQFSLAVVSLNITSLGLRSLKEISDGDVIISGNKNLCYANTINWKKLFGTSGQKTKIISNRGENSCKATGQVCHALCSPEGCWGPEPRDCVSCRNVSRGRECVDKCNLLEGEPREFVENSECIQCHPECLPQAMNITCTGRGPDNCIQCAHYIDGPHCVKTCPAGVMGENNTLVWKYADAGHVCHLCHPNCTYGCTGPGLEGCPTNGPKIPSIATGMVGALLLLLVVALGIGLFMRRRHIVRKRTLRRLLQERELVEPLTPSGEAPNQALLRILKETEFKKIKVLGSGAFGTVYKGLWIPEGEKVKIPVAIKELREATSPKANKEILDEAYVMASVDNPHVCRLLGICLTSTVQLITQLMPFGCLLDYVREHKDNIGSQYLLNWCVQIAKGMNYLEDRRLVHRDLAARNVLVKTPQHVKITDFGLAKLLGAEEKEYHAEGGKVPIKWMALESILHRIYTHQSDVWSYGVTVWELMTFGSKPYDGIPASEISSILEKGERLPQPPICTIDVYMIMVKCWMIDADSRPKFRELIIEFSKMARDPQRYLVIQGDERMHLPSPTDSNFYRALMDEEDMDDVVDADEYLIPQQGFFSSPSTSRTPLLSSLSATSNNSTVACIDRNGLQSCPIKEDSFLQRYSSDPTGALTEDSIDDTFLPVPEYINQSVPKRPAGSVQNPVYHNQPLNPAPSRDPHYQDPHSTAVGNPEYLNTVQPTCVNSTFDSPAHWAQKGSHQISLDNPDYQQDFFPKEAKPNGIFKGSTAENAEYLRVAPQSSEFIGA

[8] = biological target: Follistatin-related protein 3 (Homo sapiens) (UniProt O95633); assay: FSTL3 binders on small-molecule microarrays, primary screen, biochemical, small-molecule microarray, 635 nm fluorescence (AID 1105); settings: FSTL3 binding, higher = more signal;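 note: score merges emission near 667 nm and signal to noise per printed spot across three slides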
Sequence of Follistatin-related protein 3 (Homo sapiens) (O95633 whole entry, looked up): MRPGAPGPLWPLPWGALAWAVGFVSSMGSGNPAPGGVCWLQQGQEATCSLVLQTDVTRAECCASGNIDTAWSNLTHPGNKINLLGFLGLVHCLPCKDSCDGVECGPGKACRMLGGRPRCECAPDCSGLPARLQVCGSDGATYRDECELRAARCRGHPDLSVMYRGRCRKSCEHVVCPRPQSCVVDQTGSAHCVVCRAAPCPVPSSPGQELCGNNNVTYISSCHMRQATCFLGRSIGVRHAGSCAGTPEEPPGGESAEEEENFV

[9] = biological target: Dickkopf-related protein 1 (Homo sapiens) (UniProt O94907); assay: DKK1 binders on small-molecule microarrays, primary screen, biochemical, small-molecule microarray, 635 nm fluorescence scan (AID 1106); settings: DKK1 binding, higher = more signal;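 note: score merges emission near 667 nm with signal to noise over three replicate slides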
Sequence of Dickkopf-related protein 1 (Homo sapiens) (O94907 whole entry, looked up): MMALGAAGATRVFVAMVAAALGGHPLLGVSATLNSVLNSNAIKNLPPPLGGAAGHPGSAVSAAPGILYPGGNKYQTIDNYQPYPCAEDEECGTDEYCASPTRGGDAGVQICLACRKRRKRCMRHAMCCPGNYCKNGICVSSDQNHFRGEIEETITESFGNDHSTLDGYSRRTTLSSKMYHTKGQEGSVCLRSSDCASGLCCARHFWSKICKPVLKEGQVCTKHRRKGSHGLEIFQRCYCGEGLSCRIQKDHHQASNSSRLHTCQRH

[10] = tested on: Inhibin beta A chain (activin A); assay: INHBA (activin A) binders on microarrays, primary screen, biochemical, small-molecule microarray, 635 nm fluorescence scan (AID 1107); settings: small-molecule microarray binding, higher = more signal;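 note: mouse activin A protein probed at 4.33 µg/mL on printed slides; score merges bound-protein fluorescence near 667 nm with spot signal-to-noise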

SMILES | composite z-score [1] | composite z-score [2] | composite z-score [3] | z-score [4] | composite z-score [5] | composite z-score [6] | composite z-score [7] | composite z-score [8] | composite z-score [9] | composite z-score [10]
COCCOC(=O)N1C(=O)[C@@]2(c3cc(C#CC4(O)CCCCCC4)ccc31)[C@H](C(N)=O)[C@H]1C(=O)O[C@H](c3ccccc3)[C@H](c3ccccc3)N1[C@@H]2c1ccc(OCCO)cc1 | 0.804 | 0.527 | 0.668 | -0.0691 (inactive) | 0.99 | 1.28 | 0.484 | 0.974 | 0.338 | 0.725
Cc1ccc(S[C@]2(C(=O)NCC(C)C)CC(=O)N(C(C)C)[C@@H]2c2ccc(CO)cc2I)cc1 | 0.115 | 0.669 | 1.28 | -1.14 (inactive) | -0.679 | -1.03 | -0.941 | -0.573 | -0.7 | 0.256
COc1cc2c(cc1OC)CN(C(=O)[C@@H]1[C@H]3C(=O)O[C@H](c4ccccc4)[C@H](c4ccccc4)N3[C@H](c3ccc(O)cc3)[C@@]13C(=O)Nc1ccc(C#CC4=CCCCC4)cc13)CC2 | 1.39 | 0.716 | 0.586 | -0.101 (inactive) | 0.975 | 1.28 | 0.452 | 1.03 | 0.453 | 0.475
COC(=O)[C@@]1(Cc2ccc(F)cc2)[C@@H]2C(=CC(=O)[C@H]2CC(=O)C(=O)N2CCCC2)CN1C(=O)c1ccccc1 | 0.9 | 1.72 | 0.978 | -4.12 (inactive) | 1.48 | 0.573 | 1.36 | 1.39 | 0.467 | 1.19
COC(=O)[C@@]1(Cc2ccc(F)cc2)[C@H]2c3cc(C(=O)N(C)C)n(Cc4ccsc4Br)c3C[C@H]2CN1C(=O)c1ccccc1 | 1.3 | 2.31 | 1.36 | -3.81 (inactive) | 1.16 | 0.0579 | 1.51 | 0.369 | 0.0249 | 0.5
COc1ccc([Si](C)(C)[C@@H]2[C@@H](CC(=O)N(CCO)Cc3ccccc3)O[C@]3(C(=O)N(Cc4cccc(I)c4)c4ccccc43)[C@H]2C)cc1 | 0.824 | -0.0248 | 0.337 | -0.847 (inactive) | 1.45 | 0.766 | 0.661 | 1.42 | 1.34 | 0.963
COc1ccc(C#Cc2ccc3c(c2)[C@]2(C(=O)N3)[C@H](c3ccccc3OCCO)N3[C@H](c4ccccc4)[C@H](c4ccccc4)OC(=O)[C@H]3[C@@H]2C(=O)NC[C@H](O)c2ccccc2)cc1 | 1.3 | 0.183 | -0.0392 | -2.01 (inactive) | 1.33 | 1.31 | 0.573 | 1.34 | 1.2 | -0.0784
C=C(COC)C(=O)CC[C@H](OC(C)=O)c1ccc(CO)o1 | 1.44 | -0.362 | -0.566 | -1.35 (inactive) | 0.757 | -0.646 | -0.0826 | 0.47 | 0.488 | 1.03
COc1cc(CO)cc(I)c1O[C@H]1C=C(C(=O)NCCO)C[C@@H](N(CCN2CCOCC2)C(=O)C2CCCO2)[C@@H]1O (stereo not given in full) | 0.226 | -0.309 | -0.521 | 0.0133 (inactive) | 0.322 | 0.507 | 0.488 | 0.152 | 0.516 | 0.356
C=CC[C@]12N=C(c3ccc(OCCCO)cc3)O[C@H]1c1ccccc1N(CCC)C2=O | 1.18 | 0.43 | 0.693 | -0.391 (inactive) | 1.11 | 1.25 | 0.37 | 1.11 | 0.277 | 1.3
COc1ccc(C(=O)Nc2cccc(CN3C(=O)[C@]4(O[C@H](CC(=O)N(CCO)Cc5ccccc5)[C@@H]([Si](C)(C)c5ccc(OC)cc5)[C@@H]4C)c4ccccc43)c2)cc1 | 1.12 | -0.275 | 0.123 | 0.288 (inactive) | 1.11 | -0.117 | 0.666 | 0.702 | 0.649 | 0.794
C[C@H]1C2[C@H](Cc3ccccc3)NC(=O)[C@]23C(=O)N[C@@H](Cc2ccccc2)C(=O)N2CCC[C@H]2C(=O)NC/C=C/CC/C=C/C3[C@@H]2O[C@]12C (stereo not given in full) | 1.26 | -0.297 | -0.684 | 0.437 (inactive) | 1.38 | 0.769 | -0.0947 | 0.895 | 0.272 | 0.87
Cc1ccc(S(=O)(=O)N2[C@@H](c3ccccc3)C(C(=O)O)=CC[C@H]2c2ccc(F)cc2)cc1 | -0.434 | -0.224 | 0.633 | -0.207 (inactive) | 0.876 | 1.08 | -0.882 | 0.489 | -0.757 | -1.32
Cc1c(NC(=O)/C(C#N)=C/C=C/c2ccc([N+](=O)[O-])cc2)c(=O)n(-c2ccccc2)n1C | 1.18 | 1.24 | 0.761 | 0.652 (inactive) | 1.19 | 1.15 | 0.404 | 1.21 | 0.534 | 0.256
CC(=O)NCCCC[C@@H]1NC(=O)[C@H]2C[C@@H](C(=O)NCCCCCN)[C@@H](c3ccc(O)cc3)N2C1=O | 0.863 | 0.316 | 0.17 | 0.0809 (inactive) | 0.544 | 1.29 | 0.511 | 0.777 | 1.02 | 0.792
COCCCNC(=O)[C@@]1(Cc2ccccc2I)c2ccccc2C(=O)N(C2CCCCC2)[C@H]1c1ccc(CO)cc1 | 1.25 | 0.015 | 0.445 | -0.235 (inactive) | 0.973 | 0.681 | -0.0802 | 0.0553 | 0.249 | 0.123
COCCOC(=O)N1C(=O)[C@@]2(c3cc(C#CC4=CCCCC4)ccc31)[C@H](C(=O)N1CCCCCCC1)[C@H]1C(=O)O[C@H](c3ccccc3)[C@H](c3ccccc3)N1[C@@H]2c1ccccc1OCCO | 1.33 | 0.854 | 1.14 | -1.09 (inactive) | 0.536 | 1.3 | 0.846 | 1.44 | 0.865 | 1.75
COCCOC(=O)N1C(=O)[C@@]2(c3cc(C#CCCO)ccc31)[C@H](c1ccc(O)cc1)N1[C@H](c3ccccc3)[C@H](c3ccccc3)OC(=O)[C@H]1[C@@H]2C(=O)NC[C@H](O)c1ccccc1 | 1.16 | -0.0668 | -0.0755 | 0.49 (inactive) | 0.758 | 0.733 | 0.0103 | 0.491 | 0.143 | 0.48
COCCOC(=O)N1C(=O)[C@@]2(c3cc(C#CCNC(N)=O)ccc31)[C@H](c1ccccc1OCCO)N1[C@H](c3ccccc3)[C@H](c3ccccc3)OC(=O)[C@H]1[C@@H]2C(=O)N1CCCCCCC1 | 1.42 | 0.784 | 0.735 | -0.402 (inactive) | 0.739 | 1.11 | 0.5 | 1.23 | 0.557 | 1.44
C#CCN(C(=O)OC(C)(C)C)[C@H](CO)c1ccccc1 | -0.223 | -0.331 | -0.601 | 0.234 (inactive) | 0.286 | 0.419 | 0.258 | -0.0195 | 0.226 | -0.415
CC(C)(C)OC(=O)CC[C@@]1(C(N)=O)N=C(c2ccc(OCCCO)cc2)O[C@@H]1c1ccccc1CN=[N+]=[N-] | 0.469 | 1.42 | 1.08 | -0.169 (inactive) | 1.48 | 1.1 | 0.0813 | 0.211 | -0.105 | 0.854
CCCN1C(=O)[C@@]2(c3ccc([N+](=O)[O-])cc3)CC(=O)N(C3CCCCC3)[C@@H]2c2ccc(CO)cc21 | 0.219 | 0.27 | -0.12 | -0.237 (inactive) | 0.453 | 0.478 | 0.121 | 0.41 | 1.2 | 0.898
CC(C)(C)OC(=O)N1[C@@H](C=C(Br)Br)COC1(C)C | 0.395 | -0.16 | -0.282 | 0.104 (inactive) | 0.382 | 0.901 | 0.614 | 0.164 | 0.393 | 0.29
C=CCNC(=O)[C@@H]1[C@H]2C(=O)O[C@H](c3ccccc3)[C@H](c3ccccc3)N2[C@H](c2ccc(OCCO)cc2)[C@@]12C(=O)Nc1ccc(C#CC3=CCCCC3)cc12 | 1.11 | -0.297 | -0.299 | -0.384 (inactive) | 1.17 | 1.21 | 0.39 | 0.882 | 0.586 | -0.621
CC1C2C(CCCO)=CC(C3C(=O)N(C)C(=O)C23)N1Cc1cccc(OC(F)(F)F)c1 (stereo not given) | 1.47 | 0.784 | 0.44 | -1.06 (inactive) | 0.684 | 1.3 | 0.0422 | 0.231 | -0.124 | 0.527
COC(=O)[C@@]1(Cc2ccc(F)cc2)[C@H]2c3cc(C(=O)N4CCCC4)n(CCc4c[nH]c5cc(F)ccc45)c3C[C@H]2CN1C(=O)c1ccccc1 | 1.05 | 0.593 | 0.852 | -0.685 (inactive) | 1.14 | 1.32 | 0.146 | 1.25 | 0.736 | 1.09
CC(C)c1ccc(NN2C(C(O)C3CCCCC3)C=CC3C(=O)N(c4ccccc4)C(=O)C32)cc1 (stereo not given) | 1.4 | 0.929 | 1.11 | 0.194 (inactive) | 0.802 | 1.24 | 0.478 | 1.11 | 0.794 | 0.874
